Unmarked numbers belong to inactive results.
Assays:
Test in all cases: log2 ratio of Biotin-Ahx-Ub-VS probe labelling (fragment/DMSO); higher = less target engagement (more negative = stronger competition), active = hit call of the paper (q ≤ 0.05, log2 ratio ≤ -1)
Details in all cases: compound concentration: 200 uM; treatment time: 3 h
OTUD6B = target: T1, OTUD6B (UniProt Q8N6M0)
T1 sequence (whole entry): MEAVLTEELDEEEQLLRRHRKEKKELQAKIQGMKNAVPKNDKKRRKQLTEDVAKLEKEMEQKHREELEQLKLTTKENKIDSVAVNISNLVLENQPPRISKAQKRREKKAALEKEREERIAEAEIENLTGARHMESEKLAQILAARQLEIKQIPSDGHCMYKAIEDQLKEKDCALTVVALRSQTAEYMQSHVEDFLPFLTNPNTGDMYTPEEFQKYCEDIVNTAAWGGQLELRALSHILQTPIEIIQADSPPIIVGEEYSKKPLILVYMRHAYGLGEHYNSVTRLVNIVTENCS
Summary of the method: (§1)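 Average log2 ratios of fragment over vehicle were obtained by unpaired t-test from global-median-normalised Spectronaut label-free quantities. Proteins with ≥2 unique peptides were included. HEK293T lysate (495 µg per sample) was treated in triplicate with fragment at 200 µM or vehicle for 3 h, then with Biotin-Ahx-Ub-VS at 0.5 µM final for 1 h, and labelled DUBs were NeutrAvidin-enriched and run by diaPASEF LC-MS/MS.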

OTUD7B = target: T2, OTUD7B (UniProt Q6GQQ9)
T2 sequence (whole entry): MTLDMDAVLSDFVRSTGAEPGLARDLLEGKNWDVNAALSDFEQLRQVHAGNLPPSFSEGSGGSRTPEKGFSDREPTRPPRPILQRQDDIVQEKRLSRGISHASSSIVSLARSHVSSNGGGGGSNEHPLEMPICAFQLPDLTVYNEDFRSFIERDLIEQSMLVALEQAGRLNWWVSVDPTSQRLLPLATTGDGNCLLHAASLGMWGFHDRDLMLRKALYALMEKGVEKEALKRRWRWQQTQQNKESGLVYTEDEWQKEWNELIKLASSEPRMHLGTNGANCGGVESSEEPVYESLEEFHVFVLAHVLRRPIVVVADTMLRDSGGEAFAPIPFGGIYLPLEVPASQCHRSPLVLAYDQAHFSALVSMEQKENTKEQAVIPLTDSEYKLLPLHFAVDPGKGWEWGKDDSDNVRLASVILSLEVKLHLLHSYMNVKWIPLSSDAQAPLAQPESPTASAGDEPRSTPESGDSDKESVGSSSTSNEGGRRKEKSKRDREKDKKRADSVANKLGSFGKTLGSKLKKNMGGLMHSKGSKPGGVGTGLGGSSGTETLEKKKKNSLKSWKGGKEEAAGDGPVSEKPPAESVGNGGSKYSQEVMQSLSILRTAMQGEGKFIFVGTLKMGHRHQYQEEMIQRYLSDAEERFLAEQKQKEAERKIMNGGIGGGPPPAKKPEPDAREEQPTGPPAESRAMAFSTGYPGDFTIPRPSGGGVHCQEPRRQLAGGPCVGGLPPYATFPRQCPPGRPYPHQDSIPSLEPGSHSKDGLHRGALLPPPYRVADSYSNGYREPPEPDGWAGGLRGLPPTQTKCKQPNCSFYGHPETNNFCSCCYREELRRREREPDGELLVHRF
Summary of the method: as §1

PRPF8 = PRPF8 (UniProt Q6P2Q9)
Summary of the method: as §1

PSMD7 = target: T3, PSMD7 (UniProt P51665)
T3 sequence (whole entry): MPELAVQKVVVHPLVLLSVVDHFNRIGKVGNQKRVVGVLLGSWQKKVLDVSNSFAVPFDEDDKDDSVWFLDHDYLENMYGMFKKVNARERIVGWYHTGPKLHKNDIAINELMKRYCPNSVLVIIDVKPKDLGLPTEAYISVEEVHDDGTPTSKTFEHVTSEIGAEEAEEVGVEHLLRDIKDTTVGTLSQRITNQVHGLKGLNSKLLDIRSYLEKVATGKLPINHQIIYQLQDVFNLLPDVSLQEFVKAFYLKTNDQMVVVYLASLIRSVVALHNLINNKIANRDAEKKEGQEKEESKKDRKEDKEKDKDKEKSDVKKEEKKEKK
Summary of the method: as §1

UCHL1 = UCHL1 (UniProt P09936)
Sequence of UCHL1 (P09936 whole entry, looked up): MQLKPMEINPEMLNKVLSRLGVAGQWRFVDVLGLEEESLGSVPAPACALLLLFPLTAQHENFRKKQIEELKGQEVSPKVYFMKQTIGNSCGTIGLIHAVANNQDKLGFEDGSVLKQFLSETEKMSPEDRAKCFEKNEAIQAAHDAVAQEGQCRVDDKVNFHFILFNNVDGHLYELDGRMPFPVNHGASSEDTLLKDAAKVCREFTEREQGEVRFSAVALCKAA
Summary of the method: as §1

UCHL3 = target: T4, UCHL3 (UniProt P15374)
T4 sequence (whole entry): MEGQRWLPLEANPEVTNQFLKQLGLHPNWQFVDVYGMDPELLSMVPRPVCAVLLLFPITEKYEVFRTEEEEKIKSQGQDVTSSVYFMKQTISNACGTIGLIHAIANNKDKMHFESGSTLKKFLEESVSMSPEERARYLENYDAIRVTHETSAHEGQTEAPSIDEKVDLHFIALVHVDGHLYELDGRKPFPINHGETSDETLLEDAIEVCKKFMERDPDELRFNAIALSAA
Summary of the method: as §1

UCHL5 = target: T5, UCHL5 (UniProt Q9Y5K5)
T5 sequence (whole entry): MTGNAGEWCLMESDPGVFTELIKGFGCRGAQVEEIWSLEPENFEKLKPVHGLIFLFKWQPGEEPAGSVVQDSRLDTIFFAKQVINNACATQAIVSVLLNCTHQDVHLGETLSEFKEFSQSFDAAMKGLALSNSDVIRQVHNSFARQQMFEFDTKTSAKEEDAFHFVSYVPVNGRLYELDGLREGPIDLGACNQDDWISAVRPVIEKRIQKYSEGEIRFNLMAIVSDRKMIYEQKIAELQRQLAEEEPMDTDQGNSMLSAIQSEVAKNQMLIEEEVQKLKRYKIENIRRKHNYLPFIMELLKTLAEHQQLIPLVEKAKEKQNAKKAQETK
Summary of the method: as §1

USP10 = USP10 (UniProt Q14694)
Sequence of USP10 (Q14694 whole entry): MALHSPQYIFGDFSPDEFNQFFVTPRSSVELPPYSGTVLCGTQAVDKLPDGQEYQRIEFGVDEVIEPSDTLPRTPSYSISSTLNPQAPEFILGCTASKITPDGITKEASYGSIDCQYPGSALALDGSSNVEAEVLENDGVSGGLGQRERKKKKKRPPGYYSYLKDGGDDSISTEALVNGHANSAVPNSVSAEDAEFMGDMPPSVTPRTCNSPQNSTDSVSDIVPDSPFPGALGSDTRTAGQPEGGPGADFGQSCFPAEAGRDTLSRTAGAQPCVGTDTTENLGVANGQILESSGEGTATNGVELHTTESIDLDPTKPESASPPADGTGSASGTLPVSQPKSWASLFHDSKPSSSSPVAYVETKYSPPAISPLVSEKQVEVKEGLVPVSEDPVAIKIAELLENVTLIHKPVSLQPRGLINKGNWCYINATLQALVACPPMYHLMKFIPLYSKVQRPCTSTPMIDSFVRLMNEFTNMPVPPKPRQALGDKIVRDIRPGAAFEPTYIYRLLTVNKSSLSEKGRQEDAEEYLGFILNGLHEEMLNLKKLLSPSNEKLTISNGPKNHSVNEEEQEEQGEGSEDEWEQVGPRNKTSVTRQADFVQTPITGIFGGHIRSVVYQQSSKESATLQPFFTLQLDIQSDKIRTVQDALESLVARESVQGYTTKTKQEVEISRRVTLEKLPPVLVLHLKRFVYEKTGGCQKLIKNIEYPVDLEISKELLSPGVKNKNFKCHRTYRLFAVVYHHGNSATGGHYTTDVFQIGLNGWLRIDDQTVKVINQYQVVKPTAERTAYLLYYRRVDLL
Summary of the method: as §1

USP15 = target: T6, USP15 (UniProt Q9Y4E8)
T6 sequence (whole entry): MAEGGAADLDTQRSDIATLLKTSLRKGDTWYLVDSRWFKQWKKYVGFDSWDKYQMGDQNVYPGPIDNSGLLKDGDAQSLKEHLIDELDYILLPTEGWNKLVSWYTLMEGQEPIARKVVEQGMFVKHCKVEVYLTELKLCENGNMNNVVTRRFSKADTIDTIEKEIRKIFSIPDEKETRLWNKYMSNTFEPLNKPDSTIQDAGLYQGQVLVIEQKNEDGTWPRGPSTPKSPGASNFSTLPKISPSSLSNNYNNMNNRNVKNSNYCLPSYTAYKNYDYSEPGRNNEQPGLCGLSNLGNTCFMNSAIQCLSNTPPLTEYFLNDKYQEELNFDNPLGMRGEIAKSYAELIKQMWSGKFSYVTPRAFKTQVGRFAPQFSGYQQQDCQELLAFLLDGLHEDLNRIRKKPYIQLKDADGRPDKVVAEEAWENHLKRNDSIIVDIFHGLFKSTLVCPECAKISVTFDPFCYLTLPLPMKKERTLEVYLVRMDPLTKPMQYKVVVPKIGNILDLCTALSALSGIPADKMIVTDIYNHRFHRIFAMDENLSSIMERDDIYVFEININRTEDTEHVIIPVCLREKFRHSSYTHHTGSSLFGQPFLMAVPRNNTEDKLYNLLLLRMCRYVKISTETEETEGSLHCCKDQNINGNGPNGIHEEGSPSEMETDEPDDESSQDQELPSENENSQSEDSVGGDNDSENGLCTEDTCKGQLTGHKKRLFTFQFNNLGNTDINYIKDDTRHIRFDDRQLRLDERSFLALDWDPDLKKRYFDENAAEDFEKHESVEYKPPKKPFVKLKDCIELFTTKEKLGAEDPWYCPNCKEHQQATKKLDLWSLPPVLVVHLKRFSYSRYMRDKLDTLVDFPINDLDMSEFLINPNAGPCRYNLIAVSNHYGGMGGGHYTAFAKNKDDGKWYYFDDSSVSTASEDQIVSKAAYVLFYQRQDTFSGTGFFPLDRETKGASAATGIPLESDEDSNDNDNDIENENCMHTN
Summary of the method: as §1

USP16 = USP16 (UniProt Q9Y5T5)
Sequence of USP16 (Q9Y5T5 whole entry, looked up): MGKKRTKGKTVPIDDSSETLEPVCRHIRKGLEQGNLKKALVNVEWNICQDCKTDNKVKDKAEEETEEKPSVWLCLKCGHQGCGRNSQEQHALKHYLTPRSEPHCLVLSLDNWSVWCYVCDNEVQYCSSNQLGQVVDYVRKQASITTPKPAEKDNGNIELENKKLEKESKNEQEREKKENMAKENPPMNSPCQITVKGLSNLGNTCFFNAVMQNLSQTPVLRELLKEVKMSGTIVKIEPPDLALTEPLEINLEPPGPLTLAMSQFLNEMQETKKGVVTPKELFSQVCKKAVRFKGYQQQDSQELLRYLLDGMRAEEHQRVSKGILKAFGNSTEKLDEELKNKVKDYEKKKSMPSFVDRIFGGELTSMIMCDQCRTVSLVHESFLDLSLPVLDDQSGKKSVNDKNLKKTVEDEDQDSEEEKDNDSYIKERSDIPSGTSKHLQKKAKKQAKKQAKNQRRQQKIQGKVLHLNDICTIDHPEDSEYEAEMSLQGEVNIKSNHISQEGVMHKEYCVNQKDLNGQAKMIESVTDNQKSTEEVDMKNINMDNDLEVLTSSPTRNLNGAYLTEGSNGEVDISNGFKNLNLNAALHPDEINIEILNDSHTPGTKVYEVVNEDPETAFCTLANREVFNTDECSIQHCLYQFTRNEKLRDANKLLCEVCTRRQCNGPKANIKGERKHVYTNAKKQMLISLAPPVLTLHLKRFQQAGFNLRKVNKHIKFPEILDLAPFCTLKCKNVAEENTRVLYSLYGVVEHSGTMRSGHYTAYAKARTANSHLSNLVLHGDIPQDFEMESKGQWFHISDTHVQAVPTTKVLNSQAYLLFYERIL
Summary of the method: as §1

CN(C)C(=O)c1ccc(CNC(=O)CCl)cc1
log2 ratio of Biotin-Ahx-Ub-VS probe labelling (OTUD6B): -0.0231 | log2 ratio of Biotin-Ahx-Ub-VS probe labelling (OTUD7B): -0.351 | log2 ratio of Biotin-Ahx-Ub-VS probe labelling (PRPF8): -0.0967 | log2 ratio of Biotin-Ahx-Ub-VS probe labelling (PSMD7): -0.0924 | log2 ratio of Biotin-Ahx-Ub-VS probe labelling (UCHL1): -1.23 (active) | log2 ratio of Biotin-Ahx-Ub-VS probe labelling (UCHL3): 0.248 | log2 ratio of Biotin-Ahx-Ub-VS probe labelling (UCHL5): -0.118 | log2 ratio of Biotin-Ahx-Ub-VS probe labelling (USP10): -0.0496 | log2 ratio of Biotin-Ahx-Ub-VS probe labelling (USP15): 0.0414 | log2 ratio of Biotin-Ahx-Ub-VS probe labelling (USP16): 0.0806

— the supplement of paper PMC11732987, “Enantioselective OTUD7B fragment discovery through chemoproteomics screening and high-throughput optimisation” (Communications Chemistry, 2025)
